Measurements: PubChem BioAssay AID977607 (Broad Institute, 2014)
About 460 (31%) of roughly 1,500 compounds were called active. About 1% were inconclusive and are not listed.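 Rule for the calls: active = curve reaches 40% activation over neutral controls at an AC40 no higher than the top valid tested concentration; inconclusive = no clear call, values can overlap the other calls; inactive = signal moving opposite to the expected increase, and the rest.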 The list is a sample of the results. Measured potencies and affinities stand elsewhere.

Experiment: activators of glucose-dependent insulin secretion, dose response, cell-based, INS-1E, Gaussia luciferase, luminescence, cherry-pick, set 2 (AID 977607);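 note: 0% = median of the plate neutral control wells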
Conditions: INS-1E GLuc insulin secretion reporter, 2-3 h, stronger effect = higher value; at 35 µM, 100% = signal doubled over neutral wells unless noted

Max activation, inactive:
CN(Cc1ccccc1)c1ncnc2[nH]ncc12 19.1% [at 3.8 µM, 100% = signal doubled over neutral wells]
CC(O)c1nc2ccccc2n1C1CCCCC1 (configuration not stated) -13.8% [at 3.8 µM, 100% = signal doubled over neutral wells]
Nn1c(C2CCCCC2)nc2ccccc2c1=O -24.8% [at 0.42 µM, 100% = signal doubled over neutral wells]
O=C(O)COc1ccc2c3c(c(=O)oc2c1)CCC3 -18%
CCOC(=O)Cc1cc(=O)n2[nH]c(-c3ccc(C)cc3)cc2n1 26.5% [at 0.015 µM, 100% = signal doubled over neutral wells]
O=C(CCS(=O)(=O)c1ccc(Cl)cc1)Nc1ccc(N2CCOCC2)cc1 26.5% [at 0.0016 µM, 100% = signal doubled over neutral wells]
CCOc1ccc(CCNC(=O)CCC(=O)c2cccs2)cc1OCC -10.4% [at 0.0016 µM, 100% = signal doubled over neutral wells]
C=CCNC(=O)c1cc(-c2ccc3c(c2)OCO3)on1 -23.5%
CCOc1cccc2cc(C(=O)Nc3cc(C)on3)c(=O)oc12 -15.3% [at 0.42 µM, 100% = signal doubled over neutral wells]
O=C(NCCc1ccccc1)c1cc(-c2ccc3c(c2)OCO3)on1 -16.8% [at 0.015 µM, 100% = signal doubled over neutral wells]
CC(=O)Cc1nsc(NC(=O)c2ccc(-c3cccc(Cl)c3)o2)n1 -41.3%
CCc1cc2c(COC(=O)c3cccc(S(C)(=O)=O)c3)cc(=O)oc2cc1O -21.8%
COCCNc1nc(NCCCN2CCCC2=O)c2sccc2n1 -21.2% [at 0.005 µM, 100% = signal doubled over neutral wells]
CN(C)c1ncnc2sc(-c3ccccc3)cc12 75.3%
CCOC(=O)c1cnc2c(cnn2C)c1Oc1ccc(OC)cc1 -8.37% [at 0.135 µM, 100% = signal doubled over neutral wells]
C=C(C)n1c(=O)n(Cc2ccccc2C)c2ccccc21 -20.9% [at 0.0016 µM, 100% = signal doubled over neutral wells]
COc1ccc(CC(=O)OCC(=O)N2CCc3ccccc32)cc1OC -17.9% [at 0.135 µM, 100% = signal doubled over neutral wells]
COc1ccc(CN(C)C(=O)CCN=C2NS(=O)(=O)c3ccccc32)c(OC)c1 -22.4% [at 0.015 µM, 100% = signal doubled over neutral wells]
O=C1Nc2ccccc2N(C(=O)c2ccc3ccccc3c2)C1c1nc2ccccc2[nH]1 (configuration not stated) -24.4% [at 11 µM, 100% = signal doubled over neutral wells]
CC1=C(C(=O)N2CCOCC2)CC(CC(=O)NCCCN(C)C)C(=O)N1CCCN1CCCC1=O (configuration not stated) -20.9%
Cc1cc(Br)ccc1NC(=O)CN(C)C(=O)C1CSC2(C)CCC(=O)N12 (configuration not stated) -12.1% [at 0.015 µM, 100% = signal doubled over neutral wells]
COc1ccc(S(=O)(=O)N2CCc3ccccc32)cc1C(=O)Nc1cccnc1 -10.3% [at 3.8 µM, 100% = signal doubled over neutral wells]
O=S(=O)(c1ccc(Cl)nc1)N1CCc2ccccc21 -28.1%
COc1cc(C(=O)O)ccc1OCc1ccccc1 -15.4% [at 0.42 µM, 100% = signal doubled over neutral wells]
CCc1ccc(N(C2C=CS(=O)(=O)C2)S(=O)(=O)c2ccccc2)cc1 (configuration not stated) -8.85% [at 0.015 µM, 100% = signal doubled over neutral wells]
CCCc1nnc2c(N(C)S(=O)(=O)c3ccc(C)cc3)nc3ccccc3n12 -17% [at 0.005 µM, 100% = signal doubled over neutral wells]
COc1ccc(Nc2c3c(nc4ccccc24)CCC3)cc1 -16.4% [at 0.046 µM, 100% = signal doubled over neutral wells]
c1csc(CNc2nc(Oc3ccncc3)c3sccc3n2)c1 -17.1% [at 0.0016 µM, 100% = signal doubled over neutral wells]
CN1CCCCC(NC(=O)c2ccccc2)C1=O (configuration not stated) -13.5% [at 0.42 µM, 100% = signal doubled over neutral wells]
COc1ccc(S(=O)(=O)Nc2ccc3c(c2)OCO3)cc1OC -21.1%
Cc1cccc(C)c1-n1nnnc1C1(C)CCC(=O)N1Cc1cccs1 (configuration not stated) 25.2%
CCOc1cc(CNc2cccc3[nH]c(C)nc23)ccc1OC -11.6% [at 0.0016 µM, 100% = signal doubled over neutral wells]
CCN(CC)C(=O)Cn1cc(C(=O)C(=O)N2CCN(Cc3ccccc3)CC2)c2ccccc21 -19.3%
CC(=O)N1CCN(c2nnc(-c3ccc(C)cc3)c3ccccc23)CC1 -19.3% [at 3.8 µM, 100% = signal doubled over neutral wells]
Cc1ncc(N=Nc2ccc(F)cc2)c(-c2ccc(Cl)cc2)n1 105%
CC(=O)Nc1nc(NCc2ccccc2Cl)n(-c2ccccc2)n1 -19.9% [at 0.135 µM, 100% = signal doubled over neutral wells]
COc1ccc(CCNC(=O)CCn2c(=O)c3cccn3c3cccnc32)cc1OC 27.2% [at 11 µM, 100% = signal doubled over neutral wells]
